# According to PubChem BioAssay AID651635 (National Center for Advancing Translational Sciences (NCATS), 2012):
# Out of some 400,000 compounds screened, about 1,900 (0.47%) were called active. About 14% were inconclusive and are not listed. Many of the other results were omitted from the sample, so actives are more common in it than they were. Values without a mark were called inactive. Calls come from the whole dose curve; as a rule, active = well fitted cell-killing curve with a large enough effect; inconclusive = small, poorly fitted or top-dose-only effect, or effect the other way; inactive = no such curve, though single readings can be large or run the other way.
# Test: Viability Counterscreen for Primary qHTS for Inhibitors of ATXN expression; note: nearly all actives have a fitted effect of over 40% in size
# Details: S2 cells (HEK-293 line with an ATXN2-luciferase reporter) viability, CellTiter-Fluor protease fluorescence, 24 h; series mostly up to 56.7 µM; activity change, negative = cytotoxicity: at the top concentration
# Potency is the fitted concentration of half-maximal effect.
SMILES,"activity change, negative = cytotoxicity",Potency
CO[C@]1(NC(=O)CSC(F)F)C(=O)N2C(C(=O)O)=C(CSc3nnnn3CCO)CO[C@H]21,9.74%,
Cc1cc2nc(C)n(CCCNC(=O)Nc3ccccc3)c2cc1C,-11.2%,
CCN(CC)c1ccc(/C=N/NC(=O)c2cnccn2)c(O)c1,,7.94 µM (active)
O=[N+]([O-])c1ccc(C=Nc2ccc(Cl)cc2Cl)s1,,11.2 µM (active)
COc1ccc(NC(=O)C2(C)Cc3c(-c4cccc(NC(C)=O)c4)ccnc3O2)cc1OC (stereo not given),-26.5%,
Cc1nc2c(OCc3ccc(Cl)cc3Cl)cccn2c1N(C)CC1CC1,,20 µM (active)
CO/N=C(\C(=O)N[C@@H]1C(=O)N2C(C(=O)O)=C(C[N+]3(C)CCCC3)CS[C@H]12)c1csc(N)n1,-14.3% [at 25.4 µM],
CCOc1ccc(-n2nc3ccc(NC(=O)c4ccc(OC)c(Cl)c4)cc3n2)cc1,-8.21%,
Cc1ccc(/C=N/NC(=O)C2=NNC(c3ccccc3)(c3ccccc3)C2)c(O)c1,-18.9%,
N#Cc1ccc(Oc2cc(C(F)(F)F)nc(-c3ccccn3)n2)cc1,-38.9%,
CCN(CC)CCOC(=O)c1ccc(NC(=O)CNC(=O)c2ccccc2)cc1,-6.36%,
CCOc1ccc(NC(=O)CSc2c3c(nc4ccccc24)CCCC3)cc1,,25.1 µM (active)
CC(C(=O)O)c1ccc(C2CCCCC2)c2ccccc12 (stereo not given),-15.4%,
CC(=O)Nc1cncc(-c2ccccc2CO)n1,-8.75%,
COc1ccc(OCCCn2c(C)nc3cc(C)c(C)cc32)cc1,,28.2 µM (active)
COc1ccc(CCCNC(=O)C2Cc3c(-c4cccc(C(N)=O)c4)ccnc3O2)cc1 (stereo not given),-25.5%,
Cc1cccc(CS(=O)(=O)c2ncc(Cl)c(C(=O)Nc3ccc(F)cc3)n2)c1,,31.6 µM (active)
CCOc1ccc(NC(=O)CSc2nncn2C)cc1,21.1%,
CCCS(=O)(=O)NCc1c(C)ncc2c1CCN(C(=O)c1ccc(F)c(F)c1)C2,-6.2%,
CCCCC(=O)N(C)c1c(CC)nc2c(OCc3ccc(Cl)cc3Cl)cccn12,-11.9%,
OC(c1ccc(F)cc1)c1ncc(-c2cccc(C(F)(F)F)c2)[nH]1 (stereo not given),-35.2%,
COC(=O)c1nc(Cl)c(Cl)nc1N,,15.8 µM (active)
CC(=O)OC[C@H]1O[C@@H](O[C@H]2[C@H](O)[C@@H](OC(=O)c3ccccc3C(=O)O)[C@H](O)O[C@@H]2COC(C)=O)[C@H](O)[C@@H](OC(=O)c2ccccc2C(=O)O)[C@@H]1O,-4.22%,

SMILES,"activity change, negative = cytotoxicity",Potency
O=C(OCC(O)CO)c1ccccc1Nc1ccnc2c(C(F)(F)F)cccc12 (stereo not given),8.14%,
O=C(NC(=O)c1ccccc1)Nc1ccccc1O,-5.19%,
CCc1nc2c(OCCOc3ccccc3)cccn2c1N(C=O)Cc1ccc(OC)cc1,-32%,
COCCSc1nnc(NC(=O)CCS(=O)(=O)Cc2ccccc2)s1,-32.4%,
O=C(NC1=CC(=O)c2ccccc2C1=O)c1ccccc1,,7.08 µM (active)
COc1cc(C(=O)N2CCC(c3ccncc3)CC2)cc(OC)c1OC,-4.24%,
CCc1nc2c(OCc3ccc(F)c(F)c3)cccn2c1N(C)C(=O)c1ccco1,-26%,
CCC(C(=O)OCCN(CC)CC)c1ccccc1 (stereo not given),,inactive
C#Cc1ccc(NC(=O)C2(C)CCN2C(=O)Cc2ccc(-c3ccccc3)cc2)cc1 (stereo not given),-21.5%,
CCCOc1ccc(F)cc1-c1cc(C(=O)NCc2ccc(F)cc2)[nH]n1,-12.6%,
COc1cc2[nH]c(C)c(CCN3CCN(c4ccccc4)CC3)c2cc1OC,-20.5%,
CCC1CN(CCNC(=O)c2ccsc2)Cc2cc(OC)ccc2O1 (stereo not given),-8.37%,
CCOC(=O)[C@]12CCC=C1N(Cc1cccc3ccccc13)C(=O)[C@H](CC(=O)NCc1cccc(C(F)(F)F)c1)C2,-37.5%,
COC(=O)c1nc(NC(=O)c2ccccc2)n[nH]1,-13.5%,
CC[n+]1cc(C)ccc1/C=C/c1ccc(N(C)C)cc1,,25.1 µM (active)
FC(F)(F)c1cccc(-c2cn[nH]c2C2CCCN(Cc3cccn3-c3ccccn3)C2)c1 (stereo not given),-20.2%,
O=[N+]([O-])c1cc(S(=O)(=O)Nc2cccc(Cl)c2)ccc1N=Nc1c(O)[nH]c2ccccc12,,28.2 µM (active)
O=C1NC(CC(=O)N2CCC(n3c(C4CCC4)nc4cccnc43)CC2)c2ccccc21 (stereo not given),-16%,
COc1cccc(NC(=O)c2ccc3c(SCC(=O)O)c4c(nc3c2)CCCC4)c1,-24%,
CCCCNC(=O)C1CCC(CNS(=O)(=O)c2ccc(NC(C)=O)cc2)CC1 (stereo not given),,inactive
CC1(C(=O)NCC2CCOCC2)Cc2c(-c3cccc(C(N)=O)c3)ccnc2O1 (stereo not given),-23.9%,
CCS(=O)(=O)c1ncc(N(Cc2ccc(F)cc2)Cc2ccco2)c(C(=O)Nc2cc(C)ccc2C)n1,-15.9%,
COc1cnc(-c2ccccn2)nc1Oc1ccc(C(C)(C)C)cc1,,10 µM (active)

SMILES,"activity change, negative = cytotoxicity",Potency
COC(=O)c1nn(-c2cccc(Cl)c2)ccc1=O,5.56%,
CC1(C)OC[C@@H](COC(=O)CCc2ccc(OC[C@@H](O)CNCCNC(=O)N3CCOCC3)cc2)O1,,inactive
Cc1ccc2nc(NC(=O)c3nc(SCc4ccccc4F)ncc3Cl)sc2c1,-29.2%,
C[C@@H]1CCC[C@H](C)N1CCCC(O)(c1ccccc1)c1ccccn1 (stereo not given in full),-7.16%,
CCOc1ccc(NC(=O)CSc2nc3ccccc3c(=O)n2Cc2cccs2)cc1,-15.2%,
Cc1cc(C)cc(CN2CCc3nnc(C(NS(C)(=O)=O)C(C)C)n3CC2)c1 (stereo not given),-15.6%,
CC[C@]1(O)C[C@@H]2CN(CCc3c([nH]c4ccccc34)[C@@](C(=O)OC)(c3cc4c(cc3OC)N(C)[C@H]3[C@@](O)(C(=O)OC)[C@H](OC(C)=O)[C@]5(CC)C=CCN6CC[C@]43[C@@H]65)C2)C1,,1 µM (active)
Cc1cc(NC(=O)C2CCC(CNS(=O)(=O)c3ccc(Br)s3)CC2)ccc1Br (stereo not given),,35.5 µM (active)
CCS(=O)(=O)Nc1cc(C(=O)N2C[C@@H](C)O[C@@H](C)C2)c2c(c1)nc(-c1ccccc1)n2C,-11.8%,
NCC[C@H](O)C(=O)N[C@@H]1C[C@H](N)[C@@H](O[C@H]2O[C@H](CN)[C@@H](O)[C@H](O)[C@@H]2O)[C@H](O)[C@@H]1O[C@H]1O[C@H](CO)[C@@H](O)[C@H](N)[C@@H]1O,-2.32% [at 0.575 µM],
COC(=O)c1ccc2nc(-c3ccc(OC)c(OC)c3)c(Cc3ccccc3)n2c1,-38.4%,
COC(=O)c1ccc2c(c1)N(CC(=O)Nc1ccc(C)c(C)c1)C(=O)c1ccccc1S2,-26.8%,
CC[C@H](C)CCCCC(=O)N[C@@H](CCN)C(=O)N[C@H](C(=O)N[C@@H](CCN)C(=O)N[C@H]1CCNC(=O)[C@H]([C@@H](C)O)NC(=O)[C@H](CCN)NC(=O)[C@H](CCN)NC(=O)[C@H](CC(C)C)NC(=O)[C@@H](CC(C)C)NC(=O)[C@H](CCN)NC1=O)[C@@H](C)O,-1.3%,
O=C(c1cn(CC2CCCN(Cc3cc4ccccc4s3)C2)nn1)N1CCCC1 (stereo not given),-16.3%,
O=C(NCC1Cc2cc(F)cc(-c3cnccn3)c2O1)C1COc2ccccc2O1 (stereo not given),-9.12%,
CCOc1ccc(NC(=O)c2nc(SCC)ncc2Cl)cc1,-16.9%,
O=C(O)c1ccccc1/C=N/Nc1ccc(S(=O)(=O)Nc2ccc(Cl)cc2)cc1[N+](=O)[O-],-23.7%,
CCc1nc2c(OCc3cccc(OC)c3)cccn2c1N(C)C(=O)C(C)C,-8.7%,
COc1ccc(NC(=O)C2CCC(CNS(=O)(=O)c3csc(C(N)=O)c3)CC2)cc1OC (stereo not given),4.18%,
O=CNc1cc(-c2ccc(C(=O)N3CCOCC3)cc2)cn2c(-c3ccc(F)cc3)cnc12,-26.1%,
O=C(NCCN1CCOCC1)c1cnn(-c2nccc(-c3cccs3)n2)c1C1CC1,-8.87%,
COc1ccc(-n2c(CNC(=O)c3cc(C(F)(F)F)ccc3Cl)nnc2SC)cc1,-11.2%,
CCOc1ccc(C(=O)Nc2ccc3nc4c(c(Nc5ccccc5OC)c3c2)CCCC4)cc1,,14.1 µM (active)

SMILES,"activity change, negative = cytotoxicity",Potency
CCc1nc2c(OCc3ccc(Cl)cc3Cl)cccn2c1N(C)C(=O)C(C)C,,22.4 µM (active)
CCOC(=O)N(C)c1c(CC)nc2c(OCc3ccccc3C(=O)OC)cccn12,-37.6%,
CN(C)c1nccc(NCc2ccccc2)c1C#N,15.7%,
CCc1nc2c(OCCc3cccc(OC)c3)cccn2c1N(C)C(=O)c1ccc(C)cc1,-21.3%,
COc1ccc2nc(-c3ccccn3)ccc2c1,-31.3%,
CCOC(=O)[C@]12CCC=C1N(CCC1=CCCCC1)C(=O)[C@H](CC(=O)NCc1ccc(C)o1)C2,-38%,
CC(C)n1cnc2c(NCc3ccccc3)cc(OCC3CCN(C)CC3)cc21,,31.6 µM (active)
O=C(OCCN1CCOCC1)c1cccnc1Nc1cccc(C(F)(F)F)c1,-5.42%,
Oc1[nH]c2ccccc2c1N=Nc1c(F)c(F)c(F)c(F)c1F,-34.7%,
CC1CN(C(=O)c2ccc([N+](=O)[O-])s2)CC(C)O1 (stereo not given),-21.9%,
COC(=O)c1ccc(CN2C(=O)C(Cc3ccccc3)ON=C2c2ncccc2C)o1 (stereo not given),-17.5%,
CCOC(=O)[C@]12CCCC=C1N(Cc1ccc3c(c1)OCO3)C(=O)[C@H](CC(=O)NCc1cccs1)C2,-20.6%,
Cc1cc2ncn(CCCCOc3ccccc3)c2cc1C,,inactive
COC(=O)c1c(C)c(C)nc(N)c1C#N,-3.55%,
CNN/C(N=Cc1ccc([N+](=O)[O-])s1)=N\S(=O)(=O)c1cc(C)c(Cl)cc1SCc1ccccc1,-34.8%,
COc1ccccc1-c1ccnc(-n2ncc(C(=O)NCCc3ccncc3)c2C)n1,-6.5%,
CCC(CO)Oc1cc(NC(=O)c2ccc(Cl)cc2)c2ncn(C(C)C)c2c1 (stereo not given),-15.2%,
COc1ccc(NC(=O)C/C(C)=N/NC(=O)c2cnccn2)cc1Cl,-13.5%,
CSc1nnc(NC(=O)c2nc(S(=O)(=O)Cc3ccc(C)cc3)ncc2Cl)s1,,12.6 µM (active)
COc1cc(-c2cccnc2)cc2c1OCCN(C(=O)Cc1csc(C)n1)C2,-16.2%,
COc1ccc(C(C#N)=C2C=CC(=NO)c3ccccc32)cc1,-0.613%,
